PubChem BioAssay (Tox21)
Records with an inconclusive call do not appear. Where a call stands in place of a potency, no number is given. The source made the active and inactive calls. Unless noted, the call rests on the fitted dose curve; in most records, active means well fitted curve in the direction sought with a large enough effect in the repeat runs; inconclusive means weak or mixed curves; inactive means no such curve, though single readings can be large; an effect the other way counts as inactive or inconclusive.

How the values were obtained:
[1] = target: Thyrotropin receptor (Homo sapiens) (UniProt P16473); experiment: qHTS assay to identify small molecule antagonists of the thyroid stimulating hormone receptor (TSHR) signaling pathway (AID 1259385; calls by dose curve; further: nearly all actives have a fitted effect of over 20% in size)
Method in brief: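 TSHR-HEK293 cells (800/well) plated 18 h, then compounds with Ro20-1724 and TSH at 1.5 ng/mL final, 30 min at room temperature. cAMP quantified by HTRF (cAMP-d2/anti-cAMP-cryptate, 1 h); 15 concentrations in triplicate.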

[2] = qHTS assay to identify small molecule agonists of the estrogen receptor alpha (ER-alpha) signaling pathway in the presence of an antagonist - cell viability counter screen (AID 1259386);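 further: series mostly up to about 92 µM; cells exposed to compounds for 22 h at 37 °C before the viability read; nearly all actives have a fitted effect of over 30% in size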
Method in brief: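 Cytotoxicity was measured in parallel with the ERE-luciferase agonist screen, in the same wells. The cells were VM7Luc4E2, which endogenously express ER-alpha, and treatment was with compounds plus 10.0nM ICI-182,780 for 22hr.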

[3] = target: Progesterone receptor (Homo sapiens) (UniProt P06401); experiment: qHTS assay to identify small molecule agonists of the progesterone receptor (PR) signaling pathway (AID 1346784; calls by dose curve; further: nearly all actives have a fitted effect of over 30% in size)
Method in brief: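 HEK 293T PR-UAS-bla reporter cells, 2% charcoal-stripped FBS; 6 hr settle at 37C/5% CO2, compound (DMSO) 16 hr, LiveBLAzer B/G FRET substrate 2 hr RT, fluorescence intensity read.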

[4] = target: Progesterone receptor (Homo sapiens) (UniProt P06401); experiment: qHTS assay to identify small molecule antagonists of the progesterone receptor (PR) signaling pathway (AID 1346795; active means well fitted inhibition curve with a large enough effect in the signal ratio in the repeat runs, not every such curve was filed as active; the % refers to the signal ratio; further: potency means the concentration at half of the fitted maximal effect)
Method in brief: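 Beta-lactamase reporter, HEK293T PR-UAS-bla line; 2% charcoal-stripped FBS; 6 hr pre-incubation, 37C/5% CO2. Compound + R5020 1 nM final, 16 hr. LiveBLAzer B/G FRET substrate, 2 hr RT; fluorescence intensity read.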

[5] = qHTS assay to identify small molecule antagonists of the progesterone receptor (PR) signaling pathway - cell viability counter screen (AID 1346798); further: nearly all actives have a fitted effect of over 50% in size; further: potency means the concentration at half of the fitted maximal effect
Method in brief: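 Luminescence readout (CellTiter-Glo, 30 min, RT) of viability in PR-UAS-bla HEK293T cells exposed to compound and R5020 agonist for 16 hr at 37C, 5% CO2; run in the same wells as the beta-lactamase reporter read.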

[6] = qHTS assay to identify small molecule antagonists of the TGF-beta/Smad signaling pathway - cell viability counter screen (AID 1346824); further: nearly all actives have a fitted effect of over 50% in size
Method in brief: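 SBE-bla HEK 293T cells, incubated overnight, then compound plus 0.25 ng/mL TGF-beta1 (stock added) for 5 hr at 37 C. Viability was read in the same wells by CellTiter-Glo luminescence after 30 min at room temperature.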

[7] = qHTS assay to identify small molecule agonists of the TGF-beta/Smad signaling pathway - cell viability counter screen (AID 1346829); further: top concentration of the series differs between compounds; nearly all actives have a fitted effect of over 45% in size
Method in brief: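 In parallel with the Smad reporter read, viability of HEK 293T cells stably carrying SBE-bla is quantified by ATP luminescence following 5 hr compound treatment.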

[8] = qHTS assay to identify small molecule agonists of the TGF-beta/Smad signaling pathway (AID 1346859; active means well fitted activation curve with a large enough effect in the signal ratio in the repeat runs, not every such curve was filed as active; the % refers to the signal ratio; further: series mostly up to about 77 µM)
Method in brief: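 Read-out: fluorescence at 460 and 530 nm (405 nm excitation) after a 2 hr room-temperature incubation with beta-lactamase FRET substrate. SBE-bla HEK 293T cells had been treated with test compounds for 5 hr at 37 C.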

[9] = qHTS assay to identify small molecule agonists of the progesterone receptor (PR) signaling pathway - cell viability counter screen (AID 1346799; calls by dose curve; further: nearly all actives have a fitted effect of over 45% in size; further: potency means the concentration at half of the fitted maximal effect)
Method in brief: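 HEK293T PR-UAS-bla, 3,000 cells/well, 2% charcoal-stripped FBS; 6 h settle, compound 16 h at 37C/5% CO2; LiveBLAzer 2 h RT, then CellTiter-Glo 30 min RT, luminescence read.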

[10] = target: Thyrotropin-releasing hormone receptor (Homo sapiens) (UniProt P34981); experiment: qHTS assay to identify small molecule antagonists of the thyrotropin-releasing hormone receptor (TRHR) signaling pathway (AID 1346877; active means well fitted inhibition curve with a large enough effect in the repeat runs, not every such curve was filed as active; further: series mostly up to about 51 µM)
Method in brief: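 Antagonism is measured as suppression of the calcium response to 1 nM TRH in TRHR-HEK293 cells that have been dye-loaded for 2 h at 37 °C after overnight plating. Each compound is tested at 15 concentrations in triplicate.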

Sequence of Progesterone receptor (Homo sapiens) (P06401 whole entry, looked up): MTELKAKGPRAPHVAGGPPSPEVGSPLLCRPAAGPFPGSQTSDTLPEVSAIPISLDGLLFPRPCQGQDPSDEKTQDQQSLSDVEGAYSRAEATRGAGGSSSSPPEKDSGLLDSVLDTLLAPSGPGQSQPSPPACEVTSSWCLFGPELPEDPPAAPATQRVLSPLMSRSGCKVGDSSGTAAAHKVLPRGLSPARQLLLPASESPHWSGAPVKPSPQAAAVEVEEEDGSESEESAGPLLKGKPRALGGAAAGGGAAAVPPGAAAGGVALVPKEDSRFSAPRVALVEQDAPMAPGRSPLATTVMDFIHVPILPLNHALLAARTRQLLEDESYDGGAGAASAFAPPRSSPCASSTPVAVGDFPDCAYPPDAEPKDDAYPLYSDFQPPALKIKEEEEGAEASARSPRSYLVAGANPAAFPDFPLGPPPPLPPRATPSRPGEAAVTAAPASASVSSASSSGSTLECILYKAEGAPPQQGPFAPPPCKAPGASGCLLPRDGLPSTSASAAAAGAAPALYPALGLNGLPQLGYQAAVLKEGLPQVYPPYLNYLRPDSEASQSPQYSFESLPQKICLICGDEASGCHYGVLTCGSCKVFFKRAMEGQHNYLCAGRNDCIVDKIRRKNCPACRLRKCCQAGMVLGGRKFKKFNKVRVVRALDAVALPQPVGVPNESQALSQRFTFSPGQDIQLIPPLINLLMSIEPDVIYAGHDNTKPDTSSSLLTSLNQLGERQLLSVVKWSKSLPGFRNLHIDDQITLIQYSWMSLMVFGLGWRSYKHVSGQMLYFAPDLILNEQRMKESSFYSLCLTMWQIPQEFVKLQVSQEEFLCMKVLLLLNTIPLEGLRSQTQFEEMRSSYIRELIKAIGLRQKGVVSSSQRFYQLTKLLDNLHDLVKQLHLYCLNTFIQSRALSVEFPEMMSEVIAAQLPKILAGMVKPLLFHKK
Sequence of Thyrotropin-releasing hormone receptor (Homo sapiens) (P34981 whole entry, looked up): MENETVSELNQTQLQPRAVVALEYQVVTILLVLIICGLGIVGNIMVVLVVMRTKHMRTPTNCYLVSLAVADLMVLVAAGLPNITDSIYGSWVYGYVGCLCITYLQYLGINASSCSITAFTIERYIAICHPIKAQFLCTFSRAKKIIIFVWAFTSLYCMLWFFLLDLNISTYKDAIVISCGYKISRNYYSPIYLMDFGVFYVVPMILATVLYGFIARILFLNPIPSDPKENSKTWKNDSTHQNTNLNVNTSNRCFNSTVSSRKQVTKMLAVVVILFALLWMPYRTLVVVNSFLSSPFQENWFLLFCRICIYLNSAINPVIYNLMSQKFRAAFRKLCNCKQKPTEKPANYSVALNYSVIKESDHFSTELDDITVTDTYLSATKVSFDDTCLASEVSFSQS
Sequence of Thyrotropin receptor (Homo sapiens) (P16473 whole entry, looked up): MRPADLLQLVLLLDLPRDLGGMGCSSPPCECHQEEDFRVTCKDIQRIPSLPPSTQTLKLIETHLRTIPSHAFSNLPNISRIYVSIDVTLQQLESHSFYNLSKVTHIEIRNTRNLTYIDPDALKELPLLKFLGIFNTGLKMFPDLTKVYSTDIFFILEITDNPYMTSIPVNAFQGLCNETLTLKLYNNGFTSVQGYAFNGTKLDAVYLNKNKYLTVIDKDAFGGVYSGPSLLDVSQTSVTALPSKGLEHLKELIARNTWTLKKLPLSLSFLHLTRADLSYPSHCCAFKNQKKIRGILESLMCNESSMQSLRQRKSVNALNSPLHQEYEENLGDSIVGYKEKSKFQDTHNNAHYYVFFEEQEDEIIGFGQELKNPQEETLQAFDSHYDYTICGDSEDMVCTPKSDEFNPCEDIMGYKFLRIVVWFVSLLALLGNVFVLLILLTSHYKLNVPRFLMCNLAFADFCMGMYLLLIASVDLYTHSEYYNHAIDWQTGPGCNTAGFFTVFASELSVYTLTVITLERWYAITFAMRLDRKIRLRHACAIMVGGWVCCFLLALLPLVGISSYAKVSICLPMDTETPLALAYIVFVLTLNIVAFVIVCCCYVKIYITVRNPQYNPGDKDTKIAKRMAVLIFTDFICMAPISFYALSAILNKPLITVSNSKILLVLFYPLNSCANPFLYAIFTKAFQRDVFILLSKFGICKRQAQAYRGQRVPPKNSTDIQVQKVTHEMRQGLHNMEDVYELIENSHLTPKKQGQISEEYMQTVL

| Compound | Potency [1] | Potency [2] | Potency [3] | Potency [4] | Potency [5] | outcome [6] | outcome [7] | outcome [8] | Potency [9] | outcome [10] |
| --- | --- | --- | --- | --- | --- | --- | --- | --- | --- | --- |
| Oc1ccc(Oc2ccccc2)cc1 | inactive | inactive | inactive | 20.6 µM (active) | inactive | inactive | inactive | inactive | – | – |
| FC(F)(Cl)C(F)(Cl)Cl | inactive | inactive | inactive | – | inactive | inactive | inactive | inactive | inactive | inactive |
| Cc1cc(C)c(C)c(O)c1 | inactive | inactive | inactive | – | inactive | inactive | inactive | inactive | inactive | inactive |
| CC(C)Oc1ccccc1O | inactive | inactive | inactive | inactive | inactive | – | inactive | inactive | – | inactive |
| CC(C)(Cc1c[nH]c2ccccc12)NCC(O)COc1ccccc1C#N (stereo not drawn) | inactive | inactive | inactive | inactive | – | inactive | inactive | inactive | – | inactive |
| CCOC(=O)CC(O)(CC(=O)OCC)C(=O)OCC | inactive | inactive | inactive | – | inactive | inactive | inactive | inactive | inactive | – |
| Sc1nc(S)nc(S)n1 | inactive | inactive | inactive | inactive | – | inactive | inactive | inactive | inactive | inactive |
| OCCc1ccncc1 | inactive | inactive | inactive | – | inactive | inactive | inactive | inactive | inactive | inactive |
| O=c1[nH][nH]c2ccccc12 | inactive | inactive | inactive | – | inactive | inactive | inactive | inactive | inactive | inactive |
| COc1cc(CNC(=O)CCCC/C=C/C(C)C)ccc1O | inactive | inactive | inactive | 53 µM (active) | – | inactive | inactive | inactive | – | inactive |
| CC(O)CN (stereo not drawn) | inactive | inactive | inactive | – | inactive | inactive | inactive | inactive | inactive | inactive |
| CC(COc1ccccc1)NC(C)C(O)c1ccc(O)cc1 (stereo not drawn) | inactive | inactive | inactive | inactive | – | inactive | inactive | inactive | inactive | inactive |
| CCCCCCCCCCCCCCCCN | inactive | inactive | inactive | inactive | inactive | inactive | inactive | inactive | – | inactive |
| C=Cc1ccc(C=C)cc1 | inactive | inactive | inactive | – | inactive | inactive | inactive | inactive | inactive | inactive |
| CC1(C)C(=O)NC(=O)N1CO | inactive | inactive | inactive | – | inactive | inactive | inactive | inactive | inactive | – |
| O=C(OCCOCCOCCOC(=O)c1ccccc1)c1ccccc1 | inactive | inactive | inactive | – | inactive | inactive | inactive | inactive | inactive | inactive |
| NCCOCCOCCN | inactive | inactive | inactive | – | 15.4 µM (active) | inactive | inactive | inactive | – | inactive |
| CC(C)CCCCCCCOC(=O)c1ccc(C(=O)OCCCCCCCC(C)C)c(C(=O)OCCCCCCCC(C)C)c1 | inactive | inactive | inactive | – | – | inactive | inactive | inactive | 42.6 µM (active) | – |
